The panel holds about 79,000 compounds, 15% with a hit somewhere; the sample as a whole holds those more often. No stated cut-off is given here; in the data, active means growth inhibition above about 70%; inactive means the rest.
What was measured:
[1] = NCI Yeast Anticancer Drug Screen. Data for the rad50 strain (AID 155);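 further: 0% = growth of vehicle-only cultures of the same strain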; conditions: S. cerevisiae rad50 strain growth inhibition; at 50.0 µM; hits give high values
Summary of the method: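 Growth of the mutant yeast was measured after compound exposure and referenced to vehicle-treated cultures.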

[2] = NCI Yeast Anticancer Drug Screen. Data for the mec2-1 strain (AID 157); conditions: S. cerevisiae mec2-1 strain, at 50.0 µM, hits give high values
Summary of the method: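 Using mec2-1 yeast: add compound, measure growth, express inhibition versus vehicle-treated cultures.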

[3] = NCI Yeast Anticancer Drug Screen. Data for the sgs1 mgt1 strain (AID 161);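 further: 0% = growth of cultures given vehicle only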; conditions: S. cerevisiae sgs1 mgt1 strain, at 50.0 µM, hits give high values
Summary of the method: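 Percent growth inhibition was derived by comparing compound-exposed mutant yeast with vehicle-exposed cultures. The strain carries alterations in DNA damage repair.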

[4] = NCI Yeast Anticancer Drug Screen. Data for the cln2 rad14 strain (AID 165);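 further: 0% = growth equal to vehicle treated cultures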; conditions: S. cerevisiae cln2 rad14 strain, at 50.0 µM, hits give high values
Summary of the method: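 Yeast strain cln2 rad14, bearing defects in cell cycle control and DNA repair, serves as the test system; values reflect growth inhibition compared with vehicle.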

[5] = NCI Yeast Anticancer Drug Screen. Data for the bub3 strain (AID 167); conditions: S. cerevisiae bub3 mutant strain, at 50.0 µM, hits give high values
Summary of the method: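 Whole-cell yeast assay. The mutant strain was incubated with compounds, and growth inhibition was determined by comparison with vehicle-treated cells.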

[6] = NCI Yeast Anticancer Drug Screen. Data for the mlh1 rad18 strain (AID 175); conditions: S. cerevisiae mlh1 rad18 strain growth inhibition; at 50.0 µM; hits give high values
Summary of the method: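 Steps: expose repair-defective yeast to compound; measure growth; express inhibition against vehicle-treated controls.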

Measured: growth inhibition

O=S1(=O)c2ccc(cc2)N=CC=Nc2ccc1cc2
inactive: [1] 5.25% | [2] -11.7% | [3] 10% | [4] -2.4% | [5] 14.3% | [6] 12.1%

C/C=C1\CN2CCc3c([nH]c4ccccc34)C2C=C1CCO (configuration not stated)
inactive: [1] -19.1% | [2] -34.4% | [3] -26.4% | [4] -13.2% | [5] -41.1% | [6] -43.7%

COc1cc2c(cc1OC)C(=O)/C(=C/c1ccccc1)CC2
inactive: [1] 6.95% | [2] -6.45% | [3] 12.2% | [4] 11.8% | [5] 37% | [6] 28.6%

CC(=O)C1=CN(Cc2ccccc2)C(O)CC1C(N)=O (configuration not stated)
inactive: [1] 7.55% | [2] -12.6% | [3] 4.7% | [4] 10.8% | [5] 16.1% | [6] 1.3%

O=C1OC(Cl)C=C1c1ccccc1 (configuration not stated)
inactive: [1] 5.2% | [2] -7.35% | [3] -4.35% | [4] -36.5% | [5] -23.5% | [6] 0.65%

CC(=O)OC1CCC2(C)C(CCC3C2CCC2(C)C3CCC2C(C)(C)O)C1 (configuration not stated)
inactive: [1] -2.2% | [2] 0.3% | [3] -16.4% | [4] -9.15% | [5] -2.45% | [6] 20.6%

CC1=NC(=Cc2ccccc2O)C(=O)N1n1c(-c2ccccc2)nc2ccccc2c1=O
inactive: [1] 22.4% | [2] 17.7% | [3] 51.5% | [4] 16.6% | [5] 42.5% | [6] 44.5%

[O-]C(=N/C(=N/[n+]1ccccc1)c1ccccc1)c1ccccc1
inactive: [1] 12.2% | [2] 10.9% | [3] 4.2% | [4] -9% | [5] -4.05% | [6] 2%

NNC(=S)N/N=C(\CCCC(=O)NCCc1ccccc1)CC(=O)c1ccccc1
inactive: [1] -3.6% | [2] 12.8% | [3] -21.3% | [4] 18.1% | [5] 8.15% | [6] 8.8%

O=C(O)CN=CC(O)C(O)C(O)C(O)CO (configuration not stated)
inactive: [1] -9.8% | [2] -3.8% | [3] 3.9% | [4] 4.4% | [5] 9.15% | [6] -2.45%

COc1cc(C#N)cc(OC)c1OC
inactive: [1] 26% | [2] -14.8% | [3] 2.85% | [4] 1.45% | [5] 1.85% | [6] -12.2%

Cc1c(N)cc2c(c1[N+](=O)[O-])C(C)(C)CC2(C)C
inactive: [1] 3.15% | [2] -14.1% | [3] 1.6% | [4] -5.2% | [5] 11.9% | [6] -0.85%

CC1=C(C(=O)CC(=O)C(=O)Nc2ccc(Cl)cc2Cl)Sc2ccccc2N1
inactive: [1] -5.65% | [2] -11.2% | [3] -20.1% | [4] -6.1% | [5] 2.55% | [6] 3.45%

CN(C)N=Nc1c(F)cc(F)c(F)c1F
inactive: [1] 4.75% | [2] 3.35% | [3] -9% | [4] -14.2% | [5] 7.3% | [6] -4.05%

O=C(COc1ccc(Cl)cc1)Nc1nccs1
inactive: [1] 4.95% | [2] 32% | [3] 26.6% | [4] 5.7% | [5] 20.4% | [6] 21.4%

O=C1CCC(=O)C(C(=O)CCC(=O)Nc2cccc(Cl)c2)C1 (configuration not stated)
inactive: [1] -20.6% | [2] -6.5% | [3] -11.7% | [4] 19.8% | [5] 11.9% | [6] -4.9%

O=C(Nc1ccc(Cl)c(Cl)c1)C(=O)C(C(=O)c1ccccc1-c1ccccc1)C1OC(=O)c2ccccc21 (configuration not stated)
inactive: [1] 20.2% | [2] -0.45% | [3] 5.85% | [4] -50.5% | [5] 4.85% | [6] -8.9%

O=C(O)c1cc2c([nH]1)-c1cccnc1C(=O)C2=O
inactive: [1] -9.6% | [2] -11.3% | [3] -15.8% | [4] -18.8% | [5] -1.4% | [6] 14.1%

CCC(=O)NN1C(=O)c2ccccc2C1=O
inactive: [1] -13.8% | [2] -15.4% | [3] -23.4% | [4] -13.2% | [5] -16.5% | [6] -10.2%

COC(=O)c1ccccc1NC(=O)C(=O)NNC(=O)c1ccncc1
inactive: [1] 10.3% | [2] -3% | [3] -4.4% | [4] 7.55% | [5] -0.8% | [6] 22.1%

O=C(O)Cc1cc(I)c(Oc2ccc(O)cc2)c(I)c1
inactive: [1] -5% | [2] -29.4% | [3] 6.05% | [4] 15.2% | [5] -9.5% | [6] 3.9%

COc1cc(C(=O)NOCc2cccc(C(F)(F)F)c2)cc(OC)c1OC
inactive: [1] 39.8% | [2] -11.2% | [3] 15.9% | [4] -14.8% | [5] 2.5% | [6] 6.25%

Cc1cc(C[C@H]2O[C@@H]3OC(C)(C)O[C@@H]3[C@H]3OC(C)(C)O[C@H]32)c2ccccc2n1
inactive: [1] -4.6% | [2] 12% | [3] 19.9% | [4] -4.2% | [5] 9.1% | [6] 17.6%

CCCCCOS(C)(=O)=O
inactive: [1] -4.6% | [2] -14.2% | [3] 4.85% | [4] -36.5% | [5] 0.55% | [6] -20.1%

CCCCCCCCCCCCCCCCCC(=O)O
inactive: [1] -5.2% | [2] -17.4% | [3] 0.1% | [4] -5.75% | [5] -17.1% | [6] 6.05%

N#Cc1ncn(CCO)c1N
inactive: [1] 8.7% | [2] -22.4% | [3] 3.3% | [4] 3.9% | [5] -3.95% | [6] -43.5%

C1CCN(/N=N/c2nn[nH]n2)CC1
inactive: [1] -2.3% | [2] 6.55% | [3] -2.8% | [4] -23% | [5] 3.9% | [6] -0.7%

COc1cc([N+](=O)[O-])c2ncccc2c1
inactive: [1] -15.9% | [2] -16% | [3] -7.6% | [4] 6.9% | [5] -3.1% | [6] 18.1%

CCCC1(C)OCC(C)([N+](=O)[O-])CO1 (configuration not stated)
inactive: [1] -26% | [2] -11.2% | [3] -3.25% | [4] -22.4% | [5] -24% | [6] 10.8%

CCOC(=O)Cn1c2ccccc2c(=O)c2cc(C)c(C)c(C#N)c21
inactive: [1] 13.4% | [2] -12.9% | [3] -11.6% | [4] 9% | [5] 8.5% | [6] 8.1%

O=C(CSc1nnc(-c2ccc(N=Cc3ccc(Cl)cc3)cc2)o1)Nc1ccc(Cl)cc1
inactive: [1] 3.1% | [2] -41% | [3] -2.25% | [4] -66% | [5] -11.8% | [6] 0%

Nc1ccc(CCc2ccc3ccccc3n2)cc1
inactive: [1] 33.2% | [2] -9.25% | [3] 15.9% | [4] 7.9% | [5] -16.2% | [6] 33.5%

CN(c1ccc(Cl)cc1)S(=O)(=O)c1ccc([N+](=O)[O-])cc1
inactive: [1] -13.2% | [2] -23.5% | [3] 23.4% | [4] 32.4% | [5] 38% | [6] -5.9%

C=C1c2nc3ccccc3n2C=C(c2ccc(Cl)cc2)N1c1ccc(OC)cc1
inactive: [1] -3.95% | [2] 23.4% | [3] 19.8% | [4] 11.4% | [5] 7.7% | [6] 40.2%

O=C1NN(c2ccccc2)CCO1
inactive: [1] -2.45% | [2] -3.2% | [3] -5.25% | [4] -18.6% | [5] 0.1% | [6] 2.15%

NC(=O)C1CCCN1C(=O)C(Cc1cnc[nH]1)NC(=O)C1CCCC1 (configuration not stated)
inactive: [1] -46.4% | [2] -1.6% | [3] -1.65% | [4] 8.1% | [5] 7.05% | [6] -8.35%

COc1cccc(/C=C2\CCC(C)(CN(C)C)C2=O)c1 (configuration not stated)
inactive: [1] 32.9% | [2] 9.1% | [3] 38.9% | [4] 29.2% | [5] 13.2% | [6] 29.9%

CC(C)OC(=O)Nc1ccc(F)c(F)c1
inactive: [1] 24.9% | [2] -16.8% | [3] 2.6% | [4] -2.8% | [5] 6.85% | [6] 20.1%

CCOC(=O)CC1C(C)C(C)NC(C)C1C (configuration not stated)
inactive: [1] -1.85% | [2] -24.3% | [3] -20.2% | [4] 12.1% | [5] 2.95% | [6] 5.75%

CC[N+](C)(CC)CCOC(=O)C(c1ccccc1)C(O)C1CCCC1 (configuration not stated)
inactive: [1] -6.85% | [2] 3.45% | [3] -0.2% | [4] -6.2% | [5] 20.9% | [6] -8.15%

CCC(=O)N(C)c1ccccc1
inactive: [1] 22.4% | [2] 6.3% | [3] 0.75% | [4] 12.2% | [5] -0.35% | [6] -23.4%

CCOC(=O)c1cnc2ccccn2c1=O
inactive: [1] 5.15% | [2] 6.15% | [3] 7.3% | [4] 7.2% | [5] -18% | [6] -2.25%

Source: PubChem BioAssay (NCI)
